Data on four compounds can be found in PubChem BioAssay (EPA / NIEHS).

Assay [1] concerns the target Glucocorticoid receptor (Homo sapiens) (UniProt P04150). In words: ATG_GR_TRANS: Attagene TRANS-FACTORIAL HepG2 Assay for human Glucocorticoid Receptor (GR) (AID 2282978; active means hit-call score of the fitted dose curve at least 0.9, where 1 is the maximum;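 further: activators score as hits since higher reporter transcript over DMSO is fitted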). The settings on record: HepG2 Attagene TRANS GR reporter, mRNA transcription. The method, boiled down: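 Exogenous NR-GAL4 fusion activity was assessed through induced GAL4-UAS reporter transcripts in transfected human HepG2 cells, quantified after 24 h by RT-PCR and fluorescent capillary electrophoresis with DMSO as baseline.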

Assay [2] can be described thus: ATG_M_06_TRANS: Attagene TRANS-FACTORIAL HepG2 Assay for M06 Transcription Factor (Internal Marker) (AID 2282983; active means hit-call score of the fitted dose curve at least 0.9, where 1 is the maximum). The note with it: HepG2 Attagene TRANS M06 internal marker reporter. The method, boiled down:
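Cells: HepG2, transient multi-reporter transfection. Exposure: 24 h. Detection: RT-PCR, 6-FAM labelling, HpaI digestion (2 h, 37 °C), capillary electrophoresis. Baseline: DMSO.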

Assay [3] in a line: ATG_M_32_TRANS: Attagene TRANS-FACTORIAL HepG2 Assay for M32 Transcription Factor (Internal Marker) (AID 2282984; active means hit-call score of the fitted dose curve at least 0.9, where 1 is the maximum;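 further: transcript level of a background control reporter unit measured by RT-PCR and capillary electrophoresis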). The settings on record: HepG2 Attagene TRANS M32 internal marker reporter. Put shortly:
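Capillary electrophoresis of 6-FAM-labelled reporter fragments gives the signal; data fitted for gain over DMSO negative control. Source: HepG2 cells bearing transient multiple reporter transcription units, 24 h exposure.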

Assay [4] addresses Nuclear receptor subfamily 4 group A member 2 (Homo sapiens) (UniProt P43354). Kind of assay: ATG_NURR1_TRANS: Attagene TRANS-FACTORIAL HepG2 Assay for human Nuclear Receptor Related Protein 1 (NURR1) (AID 2282985; active means hit-call score of the fitted dose curve at least 0.9, where 1 is the maximum). The note with it: HepG2 Attagene TRANS reporter, mRNA readout. Put shortly: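 HepG2 / transient MRTU transfection / 24 h compound exposure / RT-PCR + CE fluorescence of reporter mRNA / gain-of-signal vs DMSO.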

The target in assay [5] is Transcriptional activator Myb (Homo sapiens) (UniProt P10242). Kind of assay: ATG_Myb_CIS: Attagene CIS-FACTORIAL HepG2 Assay for human Myeloblastosis (Myb) Proto-Oncogene Transcription Factor (AID 2282986). The settings on record: HepG2 Attagene CIS-FACTORIAL Myb reporter transcription; actives raise or lower the signal. The method, boiled down:
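In this HepG2 transient-transfection format, cis-regulated reporter mRNA is quantified 24 h post-dosing by RT-PCR with capillary electrophoresis, fitted bidirectionally to DMSO baseline.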

Assay [6] deals with Nuclear respiratory factor 1 (Homo sapiens) (UniProt Q16656). In words: ATG_NRF1_CIS: Attagene CIS-FACTORIAL HepG2 Assay for human Nuclear Respiratory Factor 1 (NRF1) Orphan Gene (AID 2282987). The settings on record: HepG2 NRF1 cis-element reporter, Attagene multiplex; actives raise or lower the signal. The method, boiled down:
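Using DMSO as baseline, gain- or loss-of-signal was fitted for reporter mRNA levels in HepG2 cells transiently transfected with cis-regulated reporter units. Samples were taken 24 h after dosing and read by RT-PCR with capillary electrophoresis.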

Assay [7] is described as follows: ATG_NFI_CIS: Attagene CIS-FACTORIAL HepG2 Assay for human Nuclear Factor I (NFI) (AID 2282989). The settings on record: HepG2 cis-regulatory reporter, NFI response element transcription; actives raise or lower the signal. Put shortly:
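Transient MRTU transfection of HepG2 → 24 h chemical dosing → total RNA, oligo(dT) RT → PCR, 6-FAM primer extension, HpaI cut → capillary electrophoresis. Endpoint fitted bidirectionally relative to DMSO.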

In assay [8] the target is Myc proto-oncogene protein (Homo sapiens) (UniProt P01106). Kind of assay: ATG_Myc_CIS: Attagene CIS-FACTORIAL HepG2 Assay for human Myelocytomatosis (Myc) Proto-Oncogene Transcription Factor (AID 2282990). The note with it: HepG2, Attagene cis-reporter transcription factor activity; actives raise or lower the signal. Put shortly: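 Read-out: fluorescent reporter mRNA fragments resolved by capillary electrophoresis after RT-PCR. Human HepG2 liver cells carried transfected cis-element reporter units and were dosed for 24 h. Gain or loss of signal fitted relative to DMSO baseline.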

Assay [9] can be described thus: ATG_NF_kB_CIS: Attagene CIS-FACTORIAL HepG2 Assay for human Nuclear Factor Kappa B (NF-kB) (AID 2282991). The note with it: HepG2 Attagene cis-factorial NF-kB reporter mRNA; actives raise or lower the signal. Put shortly: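 Endpoint from a 52-component multiplexed HepG2 reporter panel: cis-regulated transcription units transiently transfected, 24 h dosing, reporter mRNA quantified by RT-PCR and capillary electrophoresis, scored as increase or decrease against DMSO.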

Assay [10] in a line: ATG_NRF2_ARE_CIS: Attagene CIS-FACTORIAL HepG2 Assay for human Nuclear Factor Erythroid 2 Related Factor 2 (NFR2) response to Antioxidant Response Elements (ARE) (AID 2282992).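 On AC50: reporter mRNA level measured by RT-PCR and capillary electrophoresis fluorescence.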 The settings on record: HepG2 Attagene ARE/NRF2 reporter, transcription factor activity; actives raise or lower the signal. Put shortly: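 HepG2 cells transiently transfected with multiplexed cis-regulated reporter transcription units measure endogenous transcription factor activity. Reporter mRNA at 24 h is quantified by RT-PCR, fluorescent labelling and capillary electrophoresis, with bidirectional fitting relative to DMSO.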

Assay [11] in a line: ATG_Oct_MLP_CIS: Attagene CIS-FACTORIAL HepG2 Assay for human Octamer-Binding Transcription Factor (Oct) (AID 2282993). The settings on record: HepG2 Attagene cis-factorial Oct reporter, mRNA; actives raise or lower the signal. Put shortly:
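Transient MRTU transfection of HepG2 → 24 h compound treatment → RNA isolation, reverse transcription, PCR → 6-FAM primer extension, HpaI digest → capillary electrophoresis. Activity fitted both directions against DMSO.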

Assay [12] deals with Cellular tumor antigen p53 (Homo sapiens) (UniProt P04637). Kind of assay: ATG_p53_CIS: Attagene CIS-FACTORIAL HepG2 Assay for human p53 Transcription Factor (AID 2282994). The settings on record: HepG2 p53 cis-element reporter, Attagene mRNA; actives raise or lower the signal. The method, boiled down:
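HepG2 cells transiently transfected with multiplexed cis-regulated reporter transcription units read endogenous TF activity. After 24 h compound exposure, reporter mRNA was quantified by RT-PCR, fluorescent labelling, HpaI digestion and capillary electrophoresis; bidirectional fits versus DMSO baseline.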

Assay [13] can be described thus: BSK_3C_VCAM1: BioMAP Diversity Plus: 3C Assay for Vascular cell adhesion molecule 1 (VCAM1) Biomarker Activity (AID 2282999). The note with it: BioMAP 3C HUVEC, VCAM1 ELISA, cytokine-stimulated; actives raise or lower the signal. The method, boiled down:
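Human umbilical vein endothelial cells (3C system), biomarker read by ELISA 24 h after dosing; bidirectional fit against DMSO baseline. Cytotoxicity tracked by SRB total-protein staining in parallel cultures at biomarker time.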
(In general: ELISA stands for enzyme-linked immunosorbent assay.)

Assay [14] in a line: BSK_4H_Eotaxin3: BioMAP Diversity Plus: 4H Assay for Eotaxin 3 Biomarker Activity (AID 2283000).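 On outcome: CCL26 protein level quantified by ELISA in parallel with SRB cytotoxicity check.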 The note with it: primary human endothelial cells (HUVEC); actives raise or lower the signal. Put shortly:
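Human umbilical vein endothelial cells (BSK_4H system) dosed with test chemical; Eotaxin-3 (CCL26) measured by ELISA 24 h after dosing. Bidirectional curve fitting relative to DMSO negative control as baseline.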

Assay [15] concerns the target human Peroxisome Proliferator-activated Receptor alpha (PPARa), PPARA (gene 5465) (UniProt Q07869). Kind of assay: ATG_PPARa_TRANS: Attagene TRANS-FACTORIAL HepG2 Assay for human Peroxisome Proliferator-activated Receptor alpha (PPARa) (AID 2283001; active means hit-call score of the fitted dose curve at least 0.9, where 1 is the maximum). The method, boiled down:
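Measures transcriptional activity of an exogenous chimeric PPARa-Gal4 protein in transiently transfected HepG2 cells after 24 h dosing. Reporter mRNA quantified via RT-PCR and capillary electrophoresis; DMSO served as negative control.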

Assay [16] has as its target Oxysterols receptor LXR-alpha (Homo sapiens) (UniProt Q13133). Kind of assay: ATG_LXRa_TRANS: Attagene TRANS-FACTORIAL HepG2 Assay for human Liver X Receptor alpha (LXRa) (AID 2282980; active means hit-call score of the fitted dose curve at least 0.9, where 1 is the maximum). The settings on record: HepG2 Attagene TRANS reporter, LXRa transactivation. Put shortly:
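Chemical-induced reporter mRNA measured by RT-PCR with fluorescent labelling and capillary electrophoresis after 24 h dosing of transiently transfected HepG2 cells expressing exogenous NR-Gal4 chimeras; increases scored against DMSO baseline.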

Assay [17] deals with Oxysterols receptor LXR-beta (Homo sapiens) (UniProt P55055). Kind of assay: ATG_LXRb_TRANS: Attagene TRANS-FACTORIAL HepG2 Assay for human Liver X Receptor beta (LXRb) (AID 2282981; active means hit-call score of the fitted dose curve at least 0.9, where 1 is the maximum). The note with it: HepG2 Attagene TRANS GAL4-LXRb reporter, mRNA. The method, boiled down: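 Gain-of-signal mRNA reporter endpoint, DMSO as negative control. Transiently transfected HepG2 cells carrying the NR-Gal4 chimera and GAL4-UAS reporter units were treated 24 h; transcripts quantified by RT-PCR and capillary electrophoresis fluorescence.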

Assay [18] in a line: BSK_3C_TissueFactor: BioMAP Diversity Plus: 3C Assay for Tissue Factor Biomarker Activity (AID 2282997). The settings on record: BioMAP 3C HUVEC, tissue factor biomarker readout; actives raise or lower the signal. Put shortly: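 Dosing of human umbilical vein endothelial cells preceded a 24 h incubation. Tissue Factor was then read by ELISA, with increases and decreases both scored relative to DMSO controls.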

Assay [19] can be described thus: BSK_3C_uPAR: BioMAP Diversity Plus: 3C Assay for Urokinase-type plasminogen activator receptor (uPAR) Biomarker Activity (AID 2282998). The settings on record: BioMAP 3C HUVEC, uPAR biomarker ELISA; actives raise or lower the signal. The method, boiled down:
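ELISA readout of uPAR on human vascular endothelium (umbilical vein primary cells), taken 24 h after chemical dosing. Increases and decreases are both fitted relative to DMSO vehicle.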

SMILES strings stand for the structures. Results filed as inconclusive are left out. Activity calls are given as the source filed them. How the source made its calls, unless noted: active means hit-call score of the fitted dose curve at least 0.9, where 1 is the maximum; inactive means score below 0.9.

Nuclear receptor subfamily 4 group A member 2 (Homo sapiens), sequence (P43354 whole entry, looked up): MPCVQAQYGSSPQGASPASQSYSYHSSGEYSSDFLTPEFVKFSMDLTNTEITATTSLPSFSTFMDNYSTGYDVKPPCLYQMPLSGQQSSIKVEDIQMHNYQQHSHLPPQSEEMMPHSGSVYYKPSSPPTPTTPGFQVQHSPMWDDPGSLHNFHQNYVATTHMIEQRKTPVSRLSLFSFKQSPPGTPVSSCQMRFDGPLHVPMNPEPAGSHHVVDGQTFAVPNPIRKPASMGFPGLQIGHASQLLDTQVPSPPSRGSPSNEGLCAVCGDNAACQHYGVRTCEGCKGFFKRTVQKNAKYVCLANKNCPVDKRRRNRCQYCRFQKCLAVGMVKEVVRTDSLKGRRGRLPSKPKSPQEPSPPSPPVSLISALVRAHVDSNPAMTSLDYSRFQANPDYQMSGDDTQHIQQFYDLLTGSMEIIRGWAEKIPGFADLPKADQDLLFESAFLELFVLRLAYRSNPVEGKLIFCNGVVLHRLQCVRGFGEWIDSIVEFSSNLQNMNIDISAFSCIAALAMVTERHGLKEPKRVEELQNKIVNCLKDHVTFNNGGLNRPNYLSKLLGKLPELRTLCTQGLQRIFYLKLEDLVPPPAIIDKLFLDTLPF
Glucocorticoid receptor (Homo sapiens), sequence (P04150 whole entry, looked up, the tested form may be a part): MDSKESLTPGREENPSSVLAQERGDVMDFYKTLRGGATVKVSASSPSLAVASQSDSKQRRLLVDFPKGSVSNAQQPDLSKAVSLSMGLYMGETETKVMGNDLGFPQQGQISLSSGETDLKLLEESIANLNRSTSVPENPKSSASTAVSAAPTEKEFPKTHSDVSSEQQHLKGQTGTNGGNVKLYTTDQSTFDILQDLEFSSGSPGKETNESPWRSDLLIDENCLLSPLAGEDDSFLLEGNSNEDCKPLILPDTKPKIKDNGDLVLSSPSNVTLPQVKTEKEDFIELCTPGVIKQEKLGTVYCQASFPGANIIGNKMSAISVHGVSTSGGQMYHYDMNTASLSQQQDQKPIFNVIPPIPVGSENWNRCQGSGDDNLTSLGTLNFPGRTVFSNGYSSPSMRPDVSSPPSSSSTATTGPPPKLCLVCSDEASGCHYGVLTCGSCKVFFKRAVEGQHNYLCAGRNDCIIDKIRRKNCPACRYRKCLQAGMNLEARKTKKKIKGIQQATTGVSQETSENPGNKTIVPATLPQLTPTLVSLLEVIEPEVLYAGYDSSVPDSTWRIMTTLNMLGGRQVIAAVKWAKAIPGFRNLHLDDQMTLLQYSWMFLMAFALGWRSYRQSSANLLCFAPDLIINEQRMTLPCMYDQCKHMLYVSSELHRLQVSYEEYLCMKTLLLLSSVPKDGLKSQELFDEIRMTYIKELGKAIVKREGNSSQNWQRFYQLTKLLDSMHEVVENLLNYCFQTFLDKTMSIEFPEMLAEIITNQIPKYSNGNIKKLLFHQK
Transcriptional activator Myb (Homo sapiens), sequence (P10242 whole entry, looked up): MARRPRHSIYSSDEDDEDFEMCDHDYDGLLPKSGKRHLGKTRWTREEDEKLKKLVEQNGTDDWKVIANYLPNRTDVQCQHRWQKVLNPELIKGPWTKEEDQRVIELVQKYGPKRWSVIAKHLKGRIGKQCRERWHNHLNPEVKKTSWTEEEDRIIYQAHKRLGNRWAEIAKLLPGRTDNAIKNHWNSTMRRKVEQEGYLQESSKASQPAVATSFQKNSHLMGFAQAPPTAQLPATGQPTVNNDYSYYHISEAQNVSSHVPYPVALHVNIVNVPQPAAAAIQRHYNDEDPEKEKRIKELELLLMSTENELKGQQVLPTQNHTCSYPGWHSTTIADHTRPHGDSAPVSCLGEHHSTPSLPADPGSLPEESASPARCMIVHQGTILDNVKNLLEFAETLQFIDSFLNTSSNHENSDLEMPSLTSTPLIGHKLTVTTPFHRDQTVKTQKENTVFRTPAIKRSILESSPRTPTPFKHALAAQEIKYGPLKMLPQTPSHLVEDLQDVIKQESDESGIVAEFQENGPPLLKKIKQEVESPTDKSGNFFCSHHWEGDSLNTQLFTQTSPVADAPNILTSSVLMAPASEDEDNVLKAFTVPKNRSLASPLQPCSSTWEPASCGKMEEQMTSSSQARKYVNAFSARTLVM
human Peroxisome Proliferator-activated Receptor alpha (PPARa), PPARA (gene 5465), sequence (Q07869 whole entry, looked up, the tested form may be a part): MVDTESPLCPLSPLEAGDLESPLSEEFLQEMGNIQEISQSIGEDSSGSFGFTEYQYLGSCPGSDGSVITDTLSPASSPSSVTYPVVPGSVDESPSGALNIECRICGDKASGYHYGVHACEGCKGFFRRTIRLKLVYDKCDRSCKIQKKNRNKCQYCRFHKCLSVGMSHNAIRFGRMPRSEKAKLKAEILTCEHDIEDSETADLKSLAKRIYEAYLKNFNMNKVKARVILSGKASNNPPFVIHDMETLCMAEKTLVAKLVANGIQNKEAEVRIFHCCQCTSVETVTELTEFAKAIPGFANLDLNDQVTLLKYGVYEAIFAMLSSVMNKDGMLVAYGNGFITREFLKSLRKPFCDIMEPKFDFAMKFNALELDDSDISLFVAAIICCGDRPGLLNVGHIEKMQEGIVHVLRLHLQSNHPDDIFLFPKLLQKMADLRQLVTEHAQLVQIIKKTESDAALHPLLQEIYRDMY
Cellular tumor antigen p53 (Homo sapiens), sequence (P04637 whole entry, looked up): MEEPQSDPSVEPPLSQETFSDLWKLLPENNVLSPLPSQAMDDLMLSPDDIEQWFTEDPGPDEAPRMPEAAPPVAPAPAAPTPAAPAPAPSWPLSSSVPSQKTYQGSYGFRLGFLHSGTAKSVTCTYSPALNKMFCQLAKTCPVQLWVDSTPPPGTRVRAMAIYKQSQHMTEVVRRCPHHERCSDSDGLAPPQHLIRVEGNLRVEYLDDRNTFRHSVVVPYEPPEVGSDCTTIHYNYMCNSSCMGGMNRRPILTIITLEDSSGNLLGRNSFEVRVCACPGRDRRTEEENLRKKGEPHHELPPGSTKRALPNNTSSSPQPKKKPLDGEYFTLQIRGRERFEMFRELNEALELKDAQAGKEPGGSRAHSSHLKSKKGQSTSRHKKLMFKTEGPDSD
Myc proto-oncogene protein (Homo sapiens), sequence (P01106 whole entry, looked up, the tested form may be a part): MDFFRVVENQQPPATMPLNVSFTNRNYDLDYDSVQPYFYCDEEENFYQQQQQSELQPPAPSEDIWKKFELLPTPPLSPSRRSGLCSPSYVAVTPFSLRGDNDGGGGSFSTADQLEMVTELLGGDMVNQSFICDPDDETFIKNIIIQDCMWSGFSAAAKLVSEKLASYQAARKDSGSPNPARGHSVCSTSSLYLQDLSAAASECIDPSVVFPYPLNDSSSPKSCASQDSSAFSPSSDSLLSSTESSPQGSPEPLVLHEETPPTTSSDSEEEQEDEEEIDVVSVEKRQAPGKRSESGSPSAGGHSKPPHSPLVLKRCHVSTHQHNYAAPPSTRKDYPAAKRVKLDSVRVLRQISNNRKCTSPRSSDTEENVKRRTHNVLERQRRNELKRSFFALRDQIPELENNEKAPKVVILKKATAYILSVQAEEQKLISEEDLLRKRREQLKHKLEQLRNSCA
Nuclear respiratory factor 1 (Homo sapiens), sequence (Q16656 whole entry, looked up): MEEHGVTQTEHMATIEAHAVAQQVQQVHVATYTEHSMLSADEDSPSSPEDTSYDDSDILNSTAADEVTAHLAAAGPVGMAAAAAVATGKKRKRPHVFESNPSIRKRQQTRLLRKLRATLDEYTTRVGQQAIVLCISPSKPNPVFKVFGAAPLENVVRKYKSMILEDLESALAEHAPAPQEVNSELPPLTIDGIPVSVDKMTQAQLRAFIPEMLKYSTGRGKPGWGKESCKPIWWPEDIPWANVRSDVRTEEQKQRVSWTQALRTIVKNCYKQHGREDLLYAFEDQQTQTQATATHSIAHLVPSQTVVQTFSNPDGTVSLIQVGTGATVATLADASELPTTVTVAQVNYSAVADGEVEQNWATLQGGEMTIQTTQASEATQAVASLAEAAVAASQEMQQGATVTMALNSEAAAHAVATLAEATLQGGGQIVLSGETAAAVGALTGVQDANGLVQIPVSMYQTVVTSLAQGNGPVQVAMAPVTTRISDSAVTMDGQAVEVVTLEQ
Oxysterols receptor LXR-beta (Homo sapiens), sequence (P55055 whole entry, looked up, the tested form may be a part): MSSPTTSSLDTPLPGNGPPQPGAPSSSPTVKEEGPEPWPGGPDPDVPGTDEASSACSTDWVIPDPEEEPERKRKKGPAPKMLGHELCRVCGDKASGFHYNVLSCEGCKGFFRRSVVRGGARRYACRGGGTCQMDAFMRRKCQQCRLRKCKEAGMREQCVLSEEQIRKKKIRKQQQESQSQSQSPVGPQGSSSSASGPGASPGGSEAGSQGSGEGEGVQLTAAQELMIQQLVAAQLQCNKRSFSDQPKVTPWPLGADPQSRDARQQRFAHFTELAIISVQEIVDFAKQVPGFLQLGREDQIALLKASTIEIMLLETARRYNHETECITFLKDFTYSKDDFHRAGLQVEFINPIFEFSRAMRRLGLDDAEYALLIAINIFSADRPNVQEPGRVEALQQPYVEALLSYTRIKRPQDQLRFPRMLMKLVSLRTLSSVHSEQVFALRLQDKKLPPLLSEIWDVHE
Oxysterols receptor LXR-alpha (Homo sapiens), sequence (Q13133 whole entry, looked up, the tested form may be a part): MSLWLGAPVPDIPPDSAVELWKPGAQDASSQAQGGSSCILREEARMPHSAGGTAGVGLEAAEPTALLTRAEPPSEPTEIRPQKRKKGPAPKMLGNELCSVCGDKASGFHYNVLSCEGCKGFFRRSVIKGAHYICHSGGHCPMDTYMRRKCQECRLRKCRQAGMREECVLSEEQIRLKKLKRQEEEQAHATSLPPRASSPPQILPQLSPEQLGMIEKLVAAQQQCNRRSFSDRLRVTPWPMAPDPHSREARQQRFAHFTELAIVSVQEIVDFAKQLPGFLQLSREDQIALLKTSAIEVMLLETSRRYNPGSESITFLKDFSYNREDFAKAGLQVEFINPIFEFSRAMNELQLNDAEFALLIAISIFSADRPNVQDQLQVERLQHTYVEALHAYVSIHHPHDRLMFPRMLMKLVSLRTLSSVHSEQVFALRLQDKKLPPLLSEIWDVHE

What is called AC50 is the concentration at which the activity in the assay is half-maximal. For the compound `CCCCCOC(=O)c1ccccc1C(=O)OCCCCC`, the call in assay [1], in [2], in assay [3], in assay [4], in assay [5] and in assay [6] was inactive. In addition, the compound was classed as inactive in [7], in assay [8], in assay [9], in assay [12] and in [15]. Further, the AC50 is 56.4 µM (active) in assay [10], 161 µM (active) in assay [11], 20 µM (active) in assay [13] and 20 µM (active) in [14].

With `O=C(O)C1C2CCC(O2)C1C(=O)O` (centres undefined), the call in assay [16], in assay [17], in assay [2], in assay [4], in assay [5] and in [6] was inactive. The outcome in assay [7], in [8], in assay [18], in assay [19], in assay [14] and in [15] was inactive. For the same compound, the AC50 in assay [10] is 34.7 µM (active); in [11], 75.4 µM (active); in [12], 100 µM (active); in assay [13], 21 µM (active).

For the compound `CN(C)c1ccccc1`, the result in assay [1], in [2], in assay [5], in [6], in assay [7] and in [8] was inactive. For the same compound, the result in assay [10], in assay [11], in [12], in assay [19], in assay [13] and in assay [14] was inactive. Also, the call in assay [15] was inactive.

Take `Nc1ccc(N=Nc2ccccc2)cc1`: the call in assay [1], in assay [17], in [3], in assay [4], in [5] and in assay [6] was inactive. The result in assay [7], in [8], in assay [12], in [18], in assay [13] and in [14] was inactive. In addition, the call in [15] was inactive. Also, the values for the AC50 in assay [10] and in assay [11] were 3.6 µM (active) and 36.2 µM (active), respectively.
